“And” between values parts separate entries of the source, which are not always exact repeats. Equal values may be shown once. The campaign covered roughly 420,000 compounds. About 64,000 (15%) were called active. Inconclusive results (about 27%) are left out. Calls come from the whole dose curve; as a rule, active = well fitted inhibition curve with a large enough effect; inconclusive = small, poorly fitted or top-dose-only effect; inactive = flat fitted curve, though single readings scatter. The list is a sample of the results. Entries that show only a call come without a potency.
Potency is the fitted concentration of half-maximal effect.

A short description of the experiment: qHTS for Inhibitors of human tyrosyl-DNA phosphodiesterase 1 (TDP1): qHTS in cells in absence of CPT. Note: nearly all actives have a fitted effect of over 55% in size. The conditions noted are these: DT40 Tdp1-/- hTDP1 cells, no CPT, ATP luminescence, 48 h; activity change, negative = growth inhibition: at 46.2 µM (top of the series). The gist of the method: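 No-CPT arm: Tdp1-/-;hTDP1 DT40 cells (400/well) plus compounds, incubated ≥48 hr at 37 °C. Readout CellTiter-Glo luminescence.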
For `Cc1ccc(S(=O)(=O)/N=S(\C)C(C)C)cc1` (stereo not drawn), the Potency result is “inactive”.

With `COc1ccc(CCNC(=O)CN2C(=O)CCSc3ccccc32)c(OC)c1`, the Potency entry is “inactive”.

Consider `CC1=C(C(=O)N2CCOCC2)CC(CC(=O)NCc2cccs2)C(=O)N1CCCN1CCCC1=O` (stereo not drawn), for which the Potency entry is “inactive”.

Take `COCCN1C(=O)N[C@@H](c2ccccc2)C(C(=O)OC)=C1C`: the Potency entry was “inactive”.

As for `C[C@@H]1CN([C@@H](C)CO)C(=O)CCCn2cc(nn2)CO[C@H]1CN(C)S(=O)(=O)c1ccc(-n2cccn2)cc1`, the Potency entry was “inactive”.

As to `CCOc1cc2[nH]c(=O)n(Cc3ccc(C(=O)NCCCN4CCCC4=O)cc3)c(=O)c2cc1OCC`, the Potency entry was “inactive”.

On to `CCN1C[C@@H]2[C@@H]3C(=O)N(C)C(=O)[C@@H]3[C@](C)(C1=O)N2C(=O)c1ccccc1`, for which the Potency result was “inactive”.

Consider `COc1ccc(C(=O)Nc2ccc(C(=O)NCC3CCCO3)cc2)c(OC)c1OC` (stereo not drawn), for which the Potency result was “inactive”.

As for `CCCc1ccc(C(O)c2ncc(-c3cccc(OC)c3)[nH]2)cc1` (stereo not drawn), the Potency was 20.6 µM (active).

As to `CC1CCCC(NC(=O)COC(=O)c2ccccc2C(=O)N(C)C2CCCCC2)C1C` (stereo not drawn), the Potency was 14.6 µM (active).

In the case of `CCNC(=S)NNC(=O)c1ccc2ncccc2c1`, the Potency result was “inactive”.

For `NC(=O)Cn1c(=O)oc2ccccc21`, the Potency entry is “inactive”.

`CC(O)c1nc2ccccc2n1Cc1ccc([N+](=O)[O-])cc1` (stereo not drawn): the Potency result is “inactive”.

On to `O=C(OCc1nc2ccccc2[nH]1)C1CCCCC1`, for which the Potency result was “inactive”.

With `Cc1ccc(C(=O)Nc2ccn(C)n2)cc1`, the Potency entry is “inactive”.

In the case of `CCOC(=O)N1CCN(C(=S)Nc2ccc(C)cc2C)CC1`, the Potency entry was “inactive”.

With `O=C(CCSCc1cccc(F)c1)NCc1ccccc1`, the Potency result is “inactive”.

In the case of `C[C@H](CO)N1C[C@H](C)[C@@H](CN(C)S(=O)(=O)c2ccc(Oc3ccccc3)cc2)OCc2cn(nn2)CCCC1=O`, the Potency entry is “inactive”.

For the molecule `CCCN1CNC(=S)N(CCc2ccccc2)C1`, the Potency result is “inactive”.

Take `COc1ccc2c(c1)c(=O)c(S(=O)(=O)c1ccc(F)cc1)cn2CC(=O)Nc1ccc(C)cc1C`: the Potency result is “inactive”.

Regarding `COCCn1c(N)c(N(Cc2ccccc2)C(=O)C2CCCCC2)c(=O)[nH]c1=O`, the Potency result is “inactive”.

In the case of `O=C(NCc1ccc2c(c1)OCO2)c1cc(F)c(F)cc1Cl`, the Potency result is “inactive”.

Turning to `CC(=O)c1ccc(N2CCN(CC(=O)Nc3ccccc3N3CCOCC3)CC2)cc1`, the Potency was 10.3 µM (active).

With `COc1cccc2cc(C(=O)N3CCN(C(=O)c4ccccc4)CC3)c(=O)oc12`, the Potency result was “inactive”.

For `COc1ccc(NC(=O)c2cc(=O)[nH]c3ccccc23)cc1S(=O)(=O)N1CCOCC1`, the Potency result is “inactive”.

Take `CN1CCN(C(=O)c2ccc(NC(=O)c3ccc(Br)o3)cc2)CC1`: the Potency entry was “inactive”.

With `CCOCCCn1c(NN)nc2ccccc2c1=O`, the Potency entry is “inactive”.

In the case of `CCCCC(=O)N(C)c1c(CC)nc2c(OCc3ccc(Cl)cc3Cl)cccn12`, the Potency was 9.2 µM (active).

On to `O=C(O)C1=C[C@H](c2cccs2)C[C@H](OCCCCO)O1`, for which the Potency result is “inactive”.

As to `Cc1ccc(C(=O)C[n+]2cc(-c3ccccc3)n3c2CCCCC3)cc1`, the Potency was 3.16 µM (active) and 1.46 µM (active).

For the molecule `CSc1ccc(/C=N/N2CCN(Cc3ccccc3Cl)CC2)cc1`, the Potency result was “inactive”.

Take `COCCN(CCOC)c1nc(N)c2c(N)nc3c(c2c1C#N)CC(=O)N3Cc1ccc(Cl)cc1`: the Potency entry was “inactive”.

As to `COc1ccc(CN(CC(=O)NC2CCCC2)C(=O)CCC(=O)Nc2cc(C)on2)cc1`, the Potency result was “inactive”.

Regarding `OC1CSc2nc3ccccc3n2C1` (stereo not drawn), the Potency result was “inactive”.

On to `COc1cc(CCC(=O)N2CCN(c3ccccc3Cl)CC2)cc(OC)c1OC`, for which the Potency was 11.6 µM (active).

Turning to `COc1ccc(-c2cc(C(F)(F)F)nc(NCc3cccnc3)n2)cc1`, the Potency result is “inactive”.

Take `CCCc1nc(N2CCN(C)CC2)c2sc(=S)n(-c3ccccc3)c2n1`: the Potency was 16.4 µM (active).

As for `CCN(CCCNC(=O)Cn1ncc2c([nH]c3ccccc32)c1=O)c1cccc(C)c1`, the Potency result was “inactive”.

Consider `C[C@H](O)[C@@H]1C(=O)N2CCc3ccc(N4CCOCC4)cc3[C@@H]2C[C@@H]1N(C)C(=O)C(C)(C)C`, for which the Potency result was “inactive”.

For the molecule `Cn1cncc1COC(=O)c1ccc(Cl)cc1`, the Potency entry was “inactive”.

On to `CCOCc1nnc(NC(=O)CCS(=O)(=O)Cc2ccccc2)s1`, for which the Potency was 18.4 µM (active).

As to `Cn1c(CNC(=O)c2ccco2)nnc1SCC(=O)N1CCN(c2ccccc2)CC1`, the Potency result was “inactive”.

On to `O=C(NCC(c1ccc(Cl)cc1)N1CCOCC1)c1ccccc1F` (stereo not drawn), for which the Potency was 13 µM (active).

Consider `Nn1c(SCc2ccccc2)nnc1C1CCCCC1`, for which the Potency result is “inactive”.

With `N#CC1=C(N)N(c2ccc(F)cc2)C(=O)C1`, the Potency result is “inactive”.

With `COc1ccc(NC(=O)CCN2C(=O)/C(=C/c3ccc4c(c3)OCO4)SC2=S)cc1`, the Potency entry is “inactive”.

For the molecule `Cc1nc2sc(C)c(C)n2c(=O)c1S(=O)(=O)NCCc1ccc(Cl)cc1`, the Potency result was “inactive”.

For the molecule `CCCCCNC(=O)Cc1ccc(OC)cc1`, the Potency result was “inactive”.

For `COc1ccc(Nc2nc(NCc3ccco3)nc(N/N=C/c3ccccc3Cl)n2)cc1`, the Potency was 23.1 µM (active).

As for `Cc1ccc(NC(=O)Cc2nnc(SCC(=O)Nc3nncs3)n2C)cc1`, the Potency result was “inactive”.

`COc1ccccc1-c1ccnc(-n2ncc(C(=O)NCCc3ccncc3)c2C)n1`: the Potency result was “inactive”.

On to `CCCCC(CC)C(=O)Nc1ccc(Cl)cn1` (stereo not drawn), for which the Potency result was “inactive”.

In the case of `Cc1ccc(S(=O)(=O)NC[C@H]2O[C@@H](n3cnc4c(N)ncnc43)[C@H](O)[C@@H]2O)s1`, the Potency result was “inactive”.
